Bioassay records as filed in PubChem.
EBI2 block: blocks human EBI2 receptor beta-arrestin signaling; P32249; EBI2 beta-arrestin recruitment, luminescence, 7a,25-OHC stimulated; inhibition, % at 5 µM; 360,000 compounds, 0.81% hits; AID 651636; in the data active means inhibition above about 38%;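 further: enzyme fragment complementation signal reports receptor beta-arrestin coupling in cells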
Target sequence (P32249 whole entry, looked up, the tested form may be a part): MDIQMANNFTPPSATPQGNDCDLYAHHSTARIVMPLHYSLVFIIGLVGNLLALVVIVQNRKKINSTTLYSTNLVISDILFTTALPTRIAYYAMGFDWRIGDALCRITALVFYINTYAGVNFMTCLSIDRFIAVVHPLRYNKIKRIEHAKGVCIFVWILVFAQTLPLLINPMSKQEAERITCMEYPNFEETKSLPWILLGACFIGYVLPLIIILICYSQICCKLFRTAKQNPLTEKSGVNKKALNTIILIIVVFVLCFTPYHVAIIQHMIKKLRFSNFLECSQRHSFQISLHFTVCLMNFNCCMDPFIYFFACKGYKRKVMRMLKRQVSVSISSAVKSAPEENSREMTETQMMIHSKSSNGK
SKKanGAS inh: blocks kanamycin growth of S. pyogenes SKKanGAS strain; BacTiter-Glo, 6 h; inhibition, % at 7.5 µM; 300,000 compounds, 1.3% hits;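 active means mean replicate score, as percent of positive control median, at least 50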;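 further: strain carries kanamycin resistance gene driven by streptokinase promoter and grows in 40 µg/ml kanamycin; loss of luminescence reflects streptokinase promoter inhibition or plain growth inhibition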
PfHsp90 set2: inhibits growth of yeast expressing Plasmodium falciparum Hsp90; 310,000 compounds, 0.32% hits; inhibition, % at 9.4 µM; S. cerevisiae expressing PfHsp90, BacTiter-Glo ATP, 48 h; yeast lacking PDR1 and PDR3 efflux regulators; AID 504621;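 active means every replicate shows inhibition above about 80%, whatever the replicate mean, limit read from the data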
tim23-1 inh: tim23-1 yeast growth inhibition | S. cerevisiae tim23-1 growth, BacTiter-Glo luminescence, 24 h | inhibition, % at 20 µM | 330,000 compounds, 1.3% hits;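 active means growth inhibition of the mutant yeast at or above 50%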;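 further: temperature-sensitive mutant grown at 25 °C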
TIM10 inh: growth inhibitors of TIM10 yeast strain. S. cerevisiae TIM10 strain growth, BacTiter-Glo luminescence, 24 h. inhibition, % at 10 µM. 330,000 compounds, 1.4% hits. AID 463195;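 active means inhibition of 40% or more at the single tested concentration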;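 further: wild-type TIM10 isogenic control strain grown at permissive 25 °C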
tim10-1 inh: tim10-1 yeast growth inhibition; S. cerevisiae tim10-1 ts strain growth, BacTiter-Glo, 24 h; 330,000 compounds, 2.2% hits; inhibition, % at 20 µM;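 active means inhibition of at least 40%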;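 further: mutant grown at 25 °C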
tim10-1 conf: tim10-1 yeast growth inhibition, confirmed. inhibition, % at 20 µM. S. cerevisiae tim10-1 ts strain growth, BacTiter-Glo, 24 h. shares compounds with tim10-1 inh. 7,400 compounds, 56% hits;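 active means inhibition of yeast growth at or above a set limit in either of two repeat tests at 20 µM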;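 further: tim10-1 mutant grown at permissive 25 °C to find synthetic lethal compounds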
Large screens that a line does not name were inactive (follow-up assays come after a bar, where shown). A selection: hits, their analogues and other compounds. The true share with any hit is near 4.7%.

Cc1ccc(S(=O)(=O)N(Cc2ccccc2)c2ccccc2C(=O)NCc2cccnc2)cc1	tim10-1 inh 41 | tim10-1 conf inactive
CCC(=O)Nc1ccc2c(c1)C(=O)N(C)C2=O	none
Cc1nc(N2CCc3ccccc3C2)[nH]c(=O)c1Cc1ccccc1	none
Cc1coc2c(C)c3oc(=O)c(CCC(=O)N4CCC(C(=O)NCCCC(=O)O)(c5ccccc5)CC4)c(C)c3cc12	none
CCCNC(=O)C1(C)CCN(CCOc2ccc(Cl)cc2)C1 (centres undefined)	none (no result: SKKanGAS inh, PfHsp90 set2, tim23-1 inh, TIM10 inh, tim10-1 inh)
CC[n+]1c(/C=C2/C=C(C)CC(C)C2)sc2ccccc21 (centres undefined)	tim10-1 inh 47.6 | tim10-1 conf inactive
Cc1nc([N+](=O)[O-])c(C(=O)OCc2cccc(Br)c2)n1C	tim10-1 inh 43.2 (no result: PfHsp90 set2) | tim10-1 conf 32.6
CC(=O)N(C(C)=O)C1=C(C#N)C2(CCCCC2)Cc2ccccc21	tim10-1 inh 46.5 | tim10-1 conf 34.5
CC(=O)NC(c1cccs1)c1cc(F)c2cccnc2c1O (centres undefined)	none (no result: SKKanGAS inh)
O=C1N(Cc2cccnc2)C[C@@H]2C[C@@H](c3cccc(Oc4ccccc4)c3)N3CCC[C@@]123	none
COc1ccc(Br)cc1C(=O)Nc1ccc(NC(=O)c2ccco2)cc1	none
CN(C)CCCN(C(=O)c1ccc(S(=O)(=O)N2CCc3ccccc3C2)cc1)c1nc2c(F)cccc2s1	none
Cc1ccsc1/C=C/c1ccc2ccccc2n1	none
O=S(=O)(c1ccc2c(c1)OCCO2)N1CCC(n2nnc3cc(F)ccc32)CC1	tim10-1 inh 42.0 (no result: PfHsp90 set2) | tim10-1 conf inactive
Cc1ccc(/C=N/Nc2ccc(C(=O)O)cc2)o1	none
O=C1c2cccc3c(N4CCCCC4)ccc(c23)C(=O)N1CCO	tim10-1 inh 46.1 | tim10-1 conf inactive
Cc1ccccc1-n1nc(C(=O)c2cccs2)cc(-c2nc3ccccc3[nH]2)c1=N	SKKanGAS inh 86 (no result: PfHsp90 set2)
CC(=O)c1sccc1NC(=O)CC(C)(C)CC(=O)O	none (no result: PfHsp90 set2)
Cc1ccc(Nc2nc(N)nc(CN3CCN(c4ccccc4)CC3)n2)cc1Cl	SKKanGAS inh 87, tim10-1 inh 45 | tim10-1 conf inactive
CC(C)(C)[C@H]1CCC(=O)N([C@H](CN=[N+]=[N-])Cc2ccccc2)CC1	tim10-1 inh 41 | tim10-1 conf inactive
FC(F)C(F)(F)C(F)(F)C(F)(F)c1cc(-c2ccccc2)n[nH]1	tim10-1 inh 48 | tim10-1 conf 30
CC(C)c1cccc(C(C)C)c1NC(=O)CNCc1ccccc1F	tim10-1 inh 47.0 | tim10-1 conf inactive
O=C(O)c1cc([N+](=O)[O-])ccc1N1CCCCC1	none
COCOc1cc(O)c(C(=O)/C=C/c2ccccc2)c(OCOC)c1	tim10-1 inh 50 (no result: PfHsp90 set2) | tim10-1 conf 41
Cc1ccc(NC(=O)c2nc[nH]c2C(=O)N[C@@H](C)c2ccccc2)cc1	SKKanGAS inh 66 (no result: PfHsp90 set2)
O=C(Nc1cc2cccc([N+](=O)[O-])c2oc1=O)c1cccs1	none
O=C1c2ccccc2C(=O)c2c1cccc2-n1nnc2ccccc21	none
CCc1nc2sc3c(c2c(=O)n1N)CC(C)(C)OC3	none
O=C(Nc1ccccc1)c1ccc(Br)o1	none
CC1CCCCN1C(=O)c1cccc(NC2=C(Cl)C(=O)N(Cc3ccccc3)C2=O)c1 (centres undefined)	tim10-1 inh 51.2 (no result: SKKanGAS inh, PfHsp90 set2) | tim10-1 conf 34.6
COc1ccc(-n2nc(C(=O)c3cccs3)cc(-c3nc4ccccc4[nH]3)c2=N)cc1	EBI2 block 53, SKKanGAS inh 58 (no result: PfHsp90 set2)
CCCCc1nc(SCC(=O)N2CCOCC2)c2c(=O)n(C)c(=O)n(C)c2n1	none
O=C(Nc1ncc2c(n1)-c1ccccc1CC2)c1ccc(F)cc1	tim10-1 inh 40 | tim10-1 conf inactive
Cc1c(NC(=O)COc2ncnc3ccccc23)c(=O)n(-c2ccccc2)n1C	none
O=C1C(c2ccc(F)cc2)N(Cc2ccc3c(c2)OCO3)C(=O)CN1C1CCCCC1 (centres undefined)	tim10-1 inh 40 | tim10-1 conf inactive
Cc1cc(Cl)ccc1OCCCC(=O)N1CCOCC1	tim10-1 inh 42.4 (no result: PfHsp90 set2) | tim10-1 conf inactive
CCCOc1ccc(N2CC(C(=O)Nc3ccc(N4CCOCC4)cc3)CC2=O)cc1 (centres undefined)	none
Cc1cccc(OCCN2C(=O)C(=O)c3cccc(C)c32)c1	none
O=C1C(Cl)=C(Nc2cccc(O)c2)C(=O)N1Cc1ccccc1	tim10-1 inh 42.4 | tim10-1 conf 31.1
CCc1cccc(CC)c1NC(=S)Nc1ccccc1	none
O=c1[nH]c(/C=C/c2ccc(Cl)cc2Cl)c([N+](=O)[O-])c(=O)[nH]1	none
CC(=O)c1sc(NC(=O)c2c(F)cccc2F)nc1-c1ccccc1	tim10-1 inh 51.5 | tim10-1 conf inactive
CC(C)[n+]1ccn(C2=C([O-])c3ccccc3C(=O)/C2=N\S(=O)(=O)c2ccccc2)c1	none
COc1ccc(O)c(-c2cc(-c3ccccc3[N+](=O)[O-])[nH]n2)c1	none
CC(=O)c1cccc(NC(=O)c2ccc(-c3ccccc3[N+](=O)[O-])o2)c1	none
Cc1ccc(OCC(=O)N/N=C\c2cn(C)c3ccccc23)c([N+](=O)[O-])c1	tim10-1 inh 40.8 | tim10-1 conf inactive
CCOC(=O)/C=C/C(=O)Nc1nccs1	tim10-1 inh 42.6 | tim10-1 conf 39.6
CCC(=O)NC(c1cc(Cl)c2ccccc2c1O)C(C)C (centres undefined)	none (no result: SKKanGAS inh, PfHsp90 set2)
Cc1ccc([N+](=O)[O-])cc1NC(=O)CN(C(=O)c1ccccc1Cl)C1CCCCC1	tim10-1 inh 40 | tim10-1 conf inactive
O=C1C=C(NCc2ccc(Cl)c(Cl)c2)C2(CCCCC2)O1	none
COc1ccc(-c2cn[nH]c2-c2ccc(OCC(=O)NN)cc2O)cc1	none
COc1ccccc1CCn1cnc2c3cc(C)ccc3n(C)c2c1=O	none
COCCNC(=O)/C(C#N)=C/c1ccc(C(=O)O)cc1	none
O=C(NCCO)c1cccc(Nc2nc(-c3ccccc3)c3cc(Cl)ccc3n2)c1	tim10-1 inh 45 | tim10-1 conf inactive
COc1ccc(S(=O)(=O)NCCN2CCNC2=O)cc1OC	none (no result: PfHsp90 set2)
Cn1c(N)c(C(=O)CSc2nnc(C3CC3)n2N)c(=O)n(C)c1=O	none (no result: SKKanGAS inh)
Oc1ccccc1-c1nnc(COc2ccc(Cl)cc2Cl)o1	none
Cc1ccc(-c2csc(N(CCO)CCCn3c(C(F)(F)F)nc4ccccc43)n2)cc1	tim10-1 inh 43.7 | tim10-1 conf inactive
C/C=C(/C)C(=O)O[C@@H]1[C@H](OC(C)=O)c2c(ccc3ccc(=O)oc23)OC1(C)C	none
